Source: paper PMC7826789 (International Journal of Molecular Sciences, 2021)

What was measured:
Settings in all cases: Compound Concentration (nM):1000
[1] = tested on: ACVR2B
[2] = tested on: ACVRL1
[3] = tested on: T1, ADCK3
T1 construct: gene CABC1

[4] = tested on: ADCK4
[5] = tested on: AKT1
[6] = tested on: AKT2
[7] = tested on: AKT3
[8] = tested on: ALK(C1156Y)
[9] = tested on: ALK(L1196M)
[10] = tested on: ALK
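Further: KINOMEscan scanMAX binding as percent activity remaining versus control; lower means stronger binding.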

| SMILES | Percent Control [1] [%] | Percent Control [2] [%] | Percent Control [3] [%] | Percent Control [4] [%] | Percent Control [5] [%] | Percent Control [6] [%] | Percent Control [7] [%] | Percent Control [8] [%] | Percent Control [9] [%] | Percent Control [10] [%] |
| --- | --- | --- | --- | --- | --- | --- | --- | --- | --- | --- |
| Cl.c1ccc(Cc2nc3ccc(Nc4ncnc5ccccc45)cc3[nH]2)cc1 [GR269666A] | 100 | 89 | 100 | 100 | 93 | 100 | 100 | 95 | 100 | 99 |
| Cc1cc(O)cc(C)c1/C=C/c1cncc(C(N)=O)c1 [GW435821X] | 7.1 | 2.6 | 100 | 100 | 96 | 100 | 100 | 96 | 88 | 100 |
| CC1=C(C(=O)Nc2ccc3[nH]ncc3c2)C(c2ccc(Cl)c(Cl)c2)CC(=O)N1 (stereo not shown) [GSK299115A] | 69 | 100 | 99 | 92 | 100 | 100 | 100 | 100 | 100 | 77 |
| Nc1ncnc2occ(-c3ccc(NC(=O)Nc4cc(C(F)(F)F)ccc4F)cc3)c12 [GW770249X] | 100 | 100 | 100 | 100 | 100 | 100 | 100 | 41 | 74 | 36 |
| CCn1c(-c2nonc2N)nc2c(C#CC(C)(C)O)nc(OCCNC)cc21.Cl [GSK949675] | 99 | 100 | 100 | 100 | 3.7 | 3.1 | 0.2 | 95 | 100 | 85 |
| NS(=O)(=O)c1ccc(N/N=C2\C(=O)Nc3ccc(C(=O)NCCc4c[nH]cn4)cc32)cc1 [GW300660X] | 100 | 100 | 100 | 100 | 100 | 100 | 100 | 92 | 91 | 100 |
| NS(=O)(=O)c1ccc(N/N=C2\C(=O)Nc3ccc(-c4cnco4)cc32)cc1 [GW276655] | 100 | 100 | 100 | 100 | 84 | 65 | 100 | 97 | 100 | 83 |
| COc1cccc(-n2ncc3c(N/N=C/c4ccncc4)ncnc32)c1 [GW784752X] | 81 | 3.7 | 100 | 31 | 100 | 100 | 100 | 95 | 91 | 87 |
| CC(C)COC(=O)c1ccc2c(c1)/C(=C/Nc1ccc(S(N)(=O)=O)cc1)C(=O)N2 [GW416981X] | 100 | 100 | 100 | 100 | 100 | 100 | 100 | 93 | 94 | 100 |
| COc1ccc2c(-c3ccnc(Nc4cccc(OC(F)(F)F)c4)n3)cnn2n1 [GW810372X] | 100 | 100 | 100 | 100 | 100 | 100 | 100 | 86 | 87 | 88 |
| COc1ccc(COc2ccc(Cc3cnc(N)nc3N)cc2OC)cc1 [GW632580X] | 100 | 100 | 92 | 100 | 75 | 100 | 100 | 94 | 87 | 98 |
| COc1cccc(-c2c[nH]c3c(N/N=C/c4ccncc4)ncnc23)c1 [GW814408X] | 71 | 59 | 100 | 36 | 100 | 100 | 100 | 97 | 99 | 100 |
| CN(C)c1cc2c(Nc3ccc4c(cnn4Cc4ccccc4)c3)ncnc2cn1 [GW282974X] | 100 | 87 | 98 | 100 | 79 | 100 | 100 | 97 | 94 | 100 |
| COc1cc(C)c(N(C)C(=O)CN(C)C)cc1Nc1nc(Nc2cccc(F)c2C(N)=O)c2cc[nH]c2n1 [GSK2219385] | 100 | 100 | 80 | 100 | 98 | 85 | 100 | 4.5 | 13 | 1.7 |
| COc1cc(N2CCN(C(C)C)CC2)ccc1Nc1nc(Nc2ccc(F)cc2C(=O)NC[C@@H](O)CO)c2cc[nH]c2n1 [GSK1392956A] | 100 | 86 | 94 | 100 | 83 | 100 | 100 | 0.1 | 1.1 | 0.2 |
| NS(=O)(=O)c1ccc(Nc2ncc(-c3ccccc3)o2)cc1 [GW572399X] | 100 | 100 | 100 | 100 | 100 | 100 | 100 | 96 | 96 | 87 |
| CCc1ccc(Oc2nccc(-c3c(-c4ccc(F)cc4)ncn3C3CCNCC3)n2)cc1 [SB-242719] | 100 | 97 | 100 | 100 | 88 | 100 | 100 | 100 | 98 | 96 |
| COc1cc(/C=N/Nc2ncnc3[nH]ncc23)ccc1O [GW578748X] | 40 | 67 | 100 | 100 | 100 | 100 | 100 | 82 | 75 | 98 |
| CCS(=O)(=O)c1ccc(OC)c(Nc2ncc(-c3cccc(F)c3)o2)c1 [GW621970X] | 100 | 49 | 100 | 100 | 100 | 100 | 100 | 88 | 97 | 73 |
| Cl.O=C(Nc1ccc(Oc2ccc3[nH]c(NC(=O)c4ccccc4)nc3c2)cc1)Nc1cc(C(F)(F)F)ccc1F [GW709042A] | 100 | 100 | 100 | 100 | 90 | 100 | 100 | 84 | 92 | 73 |

| SMILES | Percent Control [1] [%] | Percent Control [2] [%] | Percent Control [3] [%] | Percent Control [4] [%] | Percent Control [5] [%] | Percent Control [6] [%] | Percent Control [7] [%] | Percent Control [8] [%] | Percent Control [9] [%] | Percent Control [10] [%] |
| --- | --- | --- | --- | --- | --- | --- | --- | --- | --- | --- |
| CN1CCN(C(=O)c2ccc(NC(=O)Nc3ccc(N(C)c4ccnc(Nc5ccc(CS(C)(=O)=O)cc5)n4)cc3)cc2)CC1.Cl [GW830263A] | 94 | 79 | 100 | 47 | 100 | 100 | 100 | 64 | 83 | 76 |
| C/C(Nc1ccc(S(N)(=O)=O)cc1)=C1/C(=O)Nc2ccccc21 [GW335962X] | 100 | 78 | 100 | 100 | 81 | 94 | 88 | 54 | 60 | 54 |
| O=C1Nc2ccc(C(=O)c3ccco3)cc2C1=Cc1cc(Cl)c(O)c(Cl)c1 [GW406108X] | 86 | 100 | 90 | 99 | 100 | 100 | 100 | 76 | 86 | 89 |
| COc1cc2ncn(-c3cc(O[C@H](C)c4ccccc4Cl)c(C(N)=O)s3)c2cc1OC [GSK237701A] | 100 | 100 | 100 | 83 | 100 | 88 | 100 | 100 | 94 | 79 |
| CC1=C(C(=O)Nc2ccc3[nH]ncc3c2)C(c2ccc3ccccc3c2)CC(=O)N1 (stereo not shown) [GSK270822A] | 86 | 100 | 100 | 100 | 17 | 100 | 100 | 72 | 77 | 68 |
| NS(=O)(=O)c1ccc(N/N=C2\C(=O)Nc3ccc(C(=O)NCc4ccncc4)cc32)cc1 [GW300657X] | 100 | 100 | 87 | 100 | 82 | 100 | 100 | 83 | 82 | 77 |
| Cl.O=C(Nc1ccc(Oc2ccc3[nH]c(NC(=O)c4ccco4)nc3c2)cc1)Nc1cc(C(F)(F)F)ccc1F [GW683134A] | 100 | 76 | 100 | 100 | 100 | 100 | 100 | 92 | 92 | 88 |
| CCS(=O)(=O)c1ccc(OC)c(Nc2ncc(-c3cccc(OC)c3)o2)c1 [GW580509X] | 100 | 50 | 100 | 100 | 100 | 100 | 100 | 87 | 100 | 100 |
| Cl.O=C(O[C@H]1CN[C@H](C#Cc2cc3ncnc(Nc4ccc5c(cnn5Cc5ccccc5)c4)c3s2)C1)N1CCOCC1 [GSK200398A] | 100 | 82 | 100 | 100 | 92 | 100 | 100 | 94 | 88 | 100 |
| NS(=O)(=O)c1ccc(N/N=C2\C(=O)Nc3ccc(Cl)cc32)cc1 [GW280670X] | 100 | 100 | 100 | 100 | 100 | 100 | 100 | 100 | 100 | 100 |
| COc1cc(C=NNc2ncnc3c2cnn3-c2ccccc2)ccc1O [GW513184X] | 82 | 67 | 95 | 0 | 100 | 100 | 100 | 100 | 100 | 100 |
| COC(=O)Nc1nc2ccc(Oc3ccc(NC(=O)Nc4cc(C(F)(F)F)ccc4F)cc3)cc2s1.Cl [GW693917A] | 100 | 65 | 100 | 75 | 84 | 100 | 100 | 89 | 87 | 100 |
| COc1ccc2cc(-c3c(-c4ccncc4)nc(-c4ccc(S(C)(=O)=O)cc4C)n3C)ccc2c1 [SB-633825] | 84 | 100 | 100 | 80 | 100 | 94 | 100 | 70 | 73 | 58 |
| C[C@@H](Oc1cc(-n2cnc3ccc(OC4CCN(C)CC4)cc32)sc1C(N)=O)c1ccccc1Cl [GSK579289A] | 60 | 100 | 97 | 20 | 100 | 100 | 100 | 82 | 81 | 87 |
| CN(C)CCNC(=O)Nc1ccc(N(C)c2ccnc(Nc3ccc(CS(C)(=O)=O)cc3)n2)cc1.Cl [GW830900A] | 88 | 100 | 100 | 79 | 100 | 100 | 100 | 70 | 85 | 71 |
| COc1ccccc1-c1cc(/C=C2\C(=O)Nc3ncc(Br)cc32)cc(Br)c1O [GW442130X] | 100 | 95 | 100 | 100 | 93 | 100 | 100 | 100 | 100 | 100 |
| Cl.O=S1CCN(Cc2ccc(-c3ccc4ncnc(Nc5ccc(OCc6ccccc6)c(F)c5)c4c3)o2)CC1 [GW576924A] | 100 | 94 | 100 | 100 | 100 | 100 | 100 | 100 | 100 | 100 |
| O=C(Nc1n[nH]c2nc(-c3ccc(O)cc3)c(Br)cc12)C1CC1 [SB-725317] | 79 | 65 | 100 | 100 | 100 | 100 | 85 | 54 | 87 | 75 |
| COc1ccc2[nH]c3c4[nH]c5ccc(OC)cc5c4c4c(c3c2c1)C(=O)NC4=O [GW296115X] | 44 | 100 | 100 | 75 | 72 | 84 | 98 | 25 | 70 | 55 |
| COc1cc2ncnc(Nc3ccc4c(cnn4Cc4ccccc4)c3)c2cc1OC.Cl [GW282449A] | 100 | 97 | 100 | 100 | 100 | 100 | 100 | 96 | 100 | 93 |
